In all, about 69,000 compounds went through this assay and about 8,600 (12%) showed an effect of 50% or more. Shown is part of a subset that was picked to be rich in strong results.

The assay relates to Plasmodium berghei. The assay is described as follows: Screen against P. berghei liver stage (PbLuc), transformed with Luciferase, at 10uM. In kind it is functional, HepG2. The note with it: tested at 10 uM.
For the compound `CCCNC(=O)CN1CCC(NCc2csc(C(C)C)n2)CC1`, the INHIBITION was -16.8%.

On to `CC(C)n1cnnc1C1CCCN(S(=O)(=O)CCCC#N)C1` (centres undefined), for which the INHIBITION is reported as 48.3%. For `Cn1nccc1-c1cccc(CC2CCN(S(C)(=O)=O)C2)n1` (centres undefined) the value was 12.905%; for `Cc1ncc2c(n1)CN(C=C1NN=C(c3occc3C)O1)CC2`, 47.6%; for `CC(=O)Nc1nc(C)c(S(=O)(=O)NCCc2ccccn2)s1`, -1.85%.

In the case of `CN(C)C(=O)CN1CCC2(CCN(CC3CC3)CC2)C1=O`, the INHIBITION turned out to be 28.4%. Under `CN(C)CCCN(Cc1cnn(C)c1)Cc1ccco1` stands -9.35%; under `Cc1nccn1-c1ncccc1NC(=O)CCOCC(C)C`, 4.66%; under `Cc1ccccc1CN(Cc1ccc(S(C)(=O)=O)cc1)CC(C)C`, 78.9%. For `CN(C)C(=O)[C@H]1C[C@@H]2CCN(Cc3ccoc3)C[C@@H]2O1` the value was 34%.

With `c1ccc(-c2cnn3cc(CN4CCC5(CCO5)CC4)cnc23)cc1`, the INHIBITION came to 87.4%. For `CNC(=O)c1nc2c(s1)CCN(C(=O)c1cccnc1)CC2` the value was -10.4%. Regarding `CN(CC(=O)NC(Cc1ccsc1)c1cccnc1)Cc1ccccn1` (centres undefined), the INHIBITION is on record as 26.1%.

Consider `COc1ccc(NC2CCc3c2[nH]c(=O)n(C2CCCCC2)c3=O)cc1` (centres undefined), for which the INHIBITION turned out to be 78.4%. In the case of `O=S(=O)(c1cccs1)N1CCCn2cnc(CO)c2C1`, the INHIBITION was 26.3%. As for `CNC(=O)c1ccc(C2CN(CC(=O)N(C)C)CCO2)nc1` (centres undefined), the INHIBITION is recorded as -3.94%. Turning to `CN(CCS(=O)(=O)c1cc(Cl)ccc1Cl)CC(=O)Nc1ccc(F)cc1`, the INHIBITION is listed as -8.22%. Under `CC(C)NC(=O)N1CCOC2(CCCN(c3ncccc3F)C2)C1` (centres undefined) stands 2.58%; under `CN1CCN(c2ncnc3c2CCN(S(=O)(=O)C2CC2)CC3)CC1`, 29.4%.

`COCCN1CCC2(CC1)CC(N1CCOCC1)c1ccc(C)cc12` (centres undefined): the INHIBITION turned out to be 48.4%. For `COc1cc(N2C[C@H]3CN(C(=O)c4cnccn4)C[C@H]3C2)ncn1` the value was -1.15%; for `Cn1c(CN2CCOC(Cn3cncn3)C2)nc2ccccc21` (centres undefined), -4.93%; for `CC(C)CS(=O)(=O)N1CCC2(CC1)CCn1c(-c3cnn(C)c3)cnc12`, 5.41%. Under `COc1ccc(CN2CCO[C@H]3[C@H](OCc4ccncc4)CC[C@@H]32)cc1` stands 90.1%; under `Cc1ccccc1N1CC(C)N(Cc2ccc(C)c(F)c2F)CC1=O` (centres undefined), -8.92%. On to `Cc1cnc(CN(C)C2CCN(CCn3cc(C#N)cn3)C2)o1` (centres undefined), for which the INHIBITION is 44.8%. For `CN(Cc1cnc(N)nc1)C(=O)C1CCN(C(=O)C2CCCC2)CC1` the value was 44.3%; for `Cc1ncccc1Oc1ncnc(N2CCCC(O)(CO)CC2)c1C` (centres undefined), 36.7%. Under `O=C(CS(=O)(=O)Cc1ccccc1)NC1CCCCNC1=O` (centres undefined) stands 5.7%.
